27 molecules from ChEMBL document CHEMBL1156829 can be followed below.

SMILES strings stand for the structures. The full ranking holds about 5,400 compounds; the median of “IFI” is about 2, and the highest 2% start at about 22. Many of the other results were omitted from the sample, so the highest values are more common in it than they were.

The experiment is described as follows: NOVARTIS: Inhibition Frequency Index (IFI) - the number of HTS assays where a compound showed > 50% inhibition/induction, expressed as a percentage of the number of assays in which the compound was tested. The class given is functional.
`CC(=O)OC1(C)CC(C)C(=O)C(C(O)CC2CC(=O)NC(=O)C2)C1` (configuration not stated) gave an IFI of 22.6%.
Molecule `C/C=C1/C[C@H]2[C@@H](OC)Nc3cc(O)c(OC)cc3C(=O)N2C1` gave an IFI of 28.6%.
For `CCC1CN2CCc3cc(OC)c(OC)cc3C2CC1CC1NCCc2cc(OC)c(OC)cc21` (configuration not stated), the IFI is 33.3%.
As to `C=CC1CN2CCC1CC2C(OC(=O)c1ccco1)c1ccnc2ccccc12` (configuration not stated), the IFI was found to be 0%.
With `COc1ccc(C=NNc2ccnc3cc(Cl)ccc23)cc1` the figure was 4.8%; with `CCOC(=O)c1ccc2nc(C)cc(Nc3ccc(N4CCCCC4)cc3)c2c1`, 1.12%.
For `C[C@@H]1C[C@H]2CC[C@H](O2)[C@H](C)C(=O)O[C@@H](C)C[C@@H]2CC[C@@H](O2)[C@@H](C)C(=O)O[C@H](C)C[C@H]2CC[C@@H](O2)[C@H](C)C(=O)O[C@@H](C)C[C@@H]2CC[C@@H](O2)[C@@H](C)C(=O)O1`, the IFI came to 12.5%.
With `Nc1ccc(C(=O)NN=Cc2cccc([N+](=O)[O-])c2)cc1` the figure was 0%; with `OC1(c2ccc(Cl)c(C(F)(F)F)c2)CCN(CCOC2c3ccccc3CSc3ccc(Cl)cc32)CC1` (configuration not stated), 2.38%.
In turn, `Cc1n(-c2ccccc2)c2c([n+]1C)C(=O)c1ccccc1C2=O` showed an IFI of 33.3%.
With `C=CC1(O)CN2CCC1CC2[C@@H](O)c1ccnc2ccc(OC)cc12` (some centres not stated) the figure was 3.57%.
`CC(=O)N(C1=C(N(C)C)C(=O)c2ccccc2C1=O)c1ccc(Cl)cc1` displayed an IFI of 0%.
In turn, `COc1cc(CN2CC3CC(C2)c2cccc(=O)n2C3)ccc1O` (configuration not stated) displayed an IFI of 0%.
The molecule `CC=C[C@H]1O[C@@](O)([C@@H](C)C(O)C(C)[C@H]2OC(=O)C(OC)=CC(C)=C[C@@H](C)[C@H](O)C(CC)[C@@H](O)[C@H](C)CC(C)=CC=C[C@@H]2OC)C[C@@H](O[C@H]2C[C@@H](O)[C@H](OC(N)=O)[C@@H](C)O2)[C@@H]1C` (some centres not stated) showed an IFI of 17.5%.
With `CN1CCc2cc3c(c4c2C1Cc1ccccc1-4)OCO3` (configuration not stated) the figure was 6.17%.
With `CCN(CC)S(=O)(=O)c1ccc(C(=O)c2c(C)c(C(=O)C(F)(F)F)c3ccccn23)cc1` the figure was 3.12%; with `CC[C@H]1CN2CC[C@H]1C[C@H]2[C@H](O)c1ccnc2ccccc12`, 5.17%.
With `CCCCCc1cc(O)c2c3c(c(=O)oc2c1)CN(C)CC3` the figure was 2.29%.
`Oc1ccccc1C=Nc1ccccc1[Te]c1ccccc1N=Cc1ccccc1O` showed an IFI of 8.21%.
Next, `O[C@@]1(c2cc3ccccc3s2)CN2CCC1CC2`: 1.63%; `O=C(Nc1ccc(Oc2ccc(OC(F)(F)F)cc2)cc1)C1CC1`: 1.57%; `O=C1Cc2ccccc2C(=C2CCNCC2)c2ccsc21`: 0%.
Next, `Cc1nc2ccccc2c(=O)n1-c1ccc([N+](=O)[O-])cc1`: 0%; `Cc1onc(O)c1CC(N)C(=O)O` (configuration not stated): 0%; `CC(=O)N(C1=C(N(C)C)C(=O)c2ccccc2C1=O)c1cccc(F)c1`: 15.4%.
With `COc1ccc(C[C@H]2NC[C@H](O)[C@H]2OC(C)=O)cc1` the figure was 33.6%; with `O=C(CCl)Nc1ccc(Cl)cc1`, 3.54%.
